Assay [1] in a line: Viability qHTS for spleen associated tyrosine kinase inhibitor (SYKi) drug resistant MV4-11 cells (AID 1963824). Also: nearly all actives have a fitted effect of over 35% in size. The procedure, abridged: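 CellTiter-Glo luminescence, read 10 min after reagent addition, reports viability after a 72 hr compound exposure. Cells are an MV4-11 line made resistant to SYK inhibition, seeded at 500 per well onto compound-containing plates.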
A general note: Quantitative high-throughput screening tests each substance at several concentrations.

Assay [2] is described as follows: Cellular viability qHTS for adrenocortical cancer (ACC) cell line SW-13 (AID 1963989). Also: nearly all actives have a fitted effect of over 65% in size.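 As to activity (max response): cells grown in serum-free medium with ITS supplement; % is scaled to controls: 0 for no effect and ±100 for the full control effect.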 Conditions: SW-13 ACC cells viability, CellTiter-Glo, 48 h; activity (max response): stronger effect = lower value. The procedure, abridged:
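SW-13 cells in ITS-supplemented serum-free DMEM were plated overnight, then exposed for 48 h at 37C to compound titrations (up to 46 uM final). Viability was read by CellTiter-Glo luminescence; four-parameter logistic fits gave IC50 and efficacy.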

The nature of assay [3]: Cellular viability qHTS for adrenocortical cancer (ACC) cell line NCI-H295R (AID 1963990). Also: nearly all actives have a fitted effect of over 60% in size.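 As to activity change, negative = viability loss: 0% = DMSO only wells and -100% = full killing with cytotoxic reference compound.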 Put shortly: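 Luminescent ATP read-out (CellTiter-Glo, 20 min RT) after 48 h drug exposure of NCI-H295R cells; a titration up to 46 uM final. Data normalized to doxorubicin (100% inhibition) and DMSO (0%); 4-parameter fit gives IC50, max response.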

Several values for one entry are separate records, joined by “and”; a condition that tells them apart may be missing. Equal entries are not always repeated. Records with an inconclusive call do not appear. More than one record can exist for a structure, and the calls need not agree. Activity calls are given as the source filed them. Calls follow the shape of the dose curve; as a rule, active = well fitted curve in the direction sought with a large enough effect; inconclusive = small, poorly fitted or top-dose-only effect, or another doubt; inactive = no such curve, though single readings can be large; an effect the other way counts as inactive or inconclusive.
Potency is read from the fitted curve at half-maximal effect.

As to `CC(C)(NS(=O)(=O)c1ccc2c(Cl)cnc(N=C(N)N)c2c1)C(=O)O`, the Potency entry in assay [1] and in assay [3] was “inactive” in each case. Further, the activity (max response) in assay [2] is 5.36% (inactive).

In the case of `O=C(Nc1nccs1)C(c1cc(F)ccc1O)N1Cc2ccccc2C1=O` (stereo unspecified), the Potency in assay [1] was 16.6 µM (active). In addition, in assay [2], the activity (max response) was -2.19% (inactive). Besides, the Potency result in assay [3] was “inactive”.

As to `CN(C(=O)c1c(O)c2ccccc2n(C)c1=O)c1ccccc1`, in assay [1], the Potency was 11.9 µM (active) and inactive. The activity (max response) in assay [2] is 3.23% (inactive) and -16.1% (inactive). In addition, the Potency result in assay [3] is “inactive”.

For `CCC(CC)CC1(C(=O)Nc2ccccc2SC(=O)C(C)C)CCCCC1`, the Potency result in assay [1] and in assay [3] was “inactive” throughout. In addition, the activity (max response) in assay [2] is 9.72% (inactive).

Take `CC1CCC(n2c3cnccc3c3cnc(Nc4ccc5c(n4)CCN(C(=O)CO)C5)nc32)CC1` (stereo unspecified): the Potency in assay [1] is 164 nM (active) and 170 nM (active). In addition, the activity (max response) in assay [2] was -7.81% (inactive). Moreover, the activity change, negative = viability loss in assay [3] is 3.35% [at 9.17 µM] (inactive).

For the compound `COc1cc(N)c(Cl)cc1C(=O)NC1CCN(CCCOc2ccc(F)cc2)CC1OC` (stereo unspecified), the Potency in assay [1] is 23.7 µM (active). Also, in assay [2], the activity (max response) was -12.2% (inactive). In assay [3], the Potency entry was “inactive”.

For the compound `CCC1C(=O)OCC1Cc1cncn1C` (stereo unspecified), the Potency entry in assay [1] and in assay [3] was “inactive” in each case. In addition, the activity (max response) in assay [2] was 6.41% (inactive).

Turning to `CC(=O)O[C@]1(C(C)=O)CC[C@H]2[C@@H]3C=C(Cl)C4=CC(=O)[C@@H]5C[C@@H]5[C@]4(C)[C@H]3CC[C@@]21C`, in assay [1], the Potency was 14.6 µM (active). For the same compound, in assay [2], the activity (max response) is -7.85% (inactive) and -11.2% (inactive). Moreover, in assay [3], the Potency entry was “inactive”.

Consider `CN1CC[C@@H](NC(=O)Nc2ccc(C#N)cc2)C[C@@H]1c1nc2ccccc2[nH]1`, for which the Potency in assay [1] is 18.6 µM (active). Besides, the activity (max response) in assay [2] was -1.78% (inactive). The Potency entry in assay [3] was “inactive”.

For the compound `Nc1ccc(C(=O)N2CC3CC(CN(Cc4ccccc4)C3)C2)cc1`, the Potency result in assay [1] and in assay [3] was “inactive” in each case. Moreover, the activity (max response) in assay [2] was 7.04% (inactive).

With `COc1ccnc2[nH]cc(C(=O)C(=O)N3CCN(C(=O)c4ccccc4)C[C@H]3C)c12`, the Potency entry in assay [1] and in assay [3] was “inactive” each time. The activity (max response) in assay [2] was 1.31% (inactive).

With `c1cc(Nc2cc(C3CC3)[nH]n2)nc(Nc2ccc3nc[nH]c3c2)n1`, the Potency in assay [1] was 0.0184 µM (active); in assay [2], 0.224 µM (active); in assay [3] it was 8.91 µM (active).

Consider `COc1nc(OCc2cccc(-c3ccccc3)c2C)ccc1CNCCNC(C)=O`, for which the Potency is 3.72 µM (active) in assay [1], 7.94 µM (active) in assay [2] and 6.31 µM (active) in assay [3].

Take `C[C@@H](O)[C@H](N)C(=O)O`: the Potency result in assay [1] and in assay [3] was “inactive” each time. In addition, the activity (max response) in assay [2] is 12.2% (inactive).

With `COc1ccccc1C(=O)Nc1cc2c(cc1N1CCCCC1)n(C)c(=O)n2C`, the Potency in assay [1] was 14.8 µM (active). Besides, the activity (max response) in assay [2] is -17.1% (inactive). In addition, the Potency result in assay [3] is “inactive”.

On to `Cc1c[nH]c2nc(Nc3ccc(N4CCN(C)CC4)c(F)c3)nc(-c3cccc(CC#N)c3)c12`, for which the figures for the Potency in assay [1], in assay [2] and in assay [3] were 0.0059 µM (active), 2.24 µM (active) and 2.51 µM (active), respectively.

Consider `Nc1ncnc2c1ncn2[C@@H]1O[C@H](CO)[C@@H](O)[C@H]1O`, for which the Potency result in assay [1] and in assay [3] was “inactive” each time. The activity (max response) in assay [2] is -13.6% (inactive).

Regarding `COc1ncc(Nc2ncc([C@H](C)N3CCN(S(C)(=O)=O)CC3)cc2-c2nc(C)nc(N)n2)cc1F`, the Potency in assay [1] was 2.35 µM (active); in assay [3] it was 0.224 µM (active). Besides, in assay [2], the activity (max response) is -5.36% (inactive).

For the compound `Cc1cc(OI)c(C(C)C)cc1-c1cc(C(C)C)c(OI)cc1C`, the Potency entry in assay [1] and in assay [3] was “inactive” in each case. Besides, the activity (max response) in assay [2] was 11.4% (inactive).

On to `Cc1ccccc1-n1nc(-c2c(-c3ccc(F)cc3)nn3c2NC[C@@H](CO)C3)ccc1=O`, for which the Potency in assay [1] was 2.91 µM (active). The activity (max response) in assay [2] is 12.4% (inactive). The Potency entry in assay [3] is “inactive”.

Take `O=S(=O)(Nc1ccc(-c2cccnc2)c2cccnc12)c1cccc(C(F)(F)F)c1`: the Potency in assay [1] was 5.25 µM (active); in assay [2], 4.47 µM (active); in assay [3], 3.98 µM (active).

On to `COc1cc(N)c(Cl)cc1C(=O)NC1CCN(Cc2ccccc2)CC1`, for which the Potency result in assay [1] and in assay [3] was “inactive” throughout. The activity (max response) in assay [2] is -15.7% (inactive).

In the case of `CCNC(=O)CCC/C=C\C[C@@H]1[C@@H](/C=C/C(O)CCc2ccccc2)[C@@H](O)C[C@@H]1O` (stereo partly specified), the Potency in assay [1] was 14.8 µM (active). For the same compound, in assay [2], the activity (max response) is -10.9% (inactive). For the same compound, in assay [3], the Potency result is “inactive”.

Take `CCOc1ccc2ccccc2c1C(=O)N[C@@H]1C(=O)N2[C@@H]1SC(C)(C)[C@@H]2C(=O)O`: the Potency result in assay [1] and in assay [3] was “inactive” in each case. Also, the activity (max response) in assay [2] is 2.64% (inactive).

Turning to `CCc1cc(C(N)=O)ccc1-n1nc(C(C)C)c2c(-n3cnc(-c4cnn(C)c4)c3)ccnc21`, the Potency in assay [1] was 0.59 µM (active); in assay [2], 2.82 µM (active); in assay [3] it was 7.94 µM (active).

Take `c1ccc2c(CC3=NCCN3)cccc2c1`: the Potency in assay [1] is 11.9 µM (active). Also, the activity (max response) in assay [2] was 1.1% (inactive). In addition, the Potency result in assay [3] was “inactive”.

Consider `CC1=C(/C=C/C(C)=C/C=C/C(C)=C/C(=O)Nc2ccc(O)cc2)C(C)(C)CCC1`, for which the Potency was 2.66 µM (active) and 7.42 µM (active) in assay [1]; 1.84 µM (active) in assay [2]; 4.61 µM (active) in assay [3].

The values above are taken from PubChem BioAssay (NCATS).
